In assay [1] the target is Cellular tumor antigen p53 (Homo sapiens) (UniProt P04637). Briefly: TOX21_p53_BLA_p3_ratio: Tox21 HCT-116 p53 Agonism Beta-lactamase Assay, Ratio, Phase 3 (AID 2283596). The method in brief: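 Cells were seeded at 4000/well, rested 5 h at 37C, then dosed with DMSO compound solutions (217-fold dilution) for 16 h. CCF4-AM substrate was loaded for 2 h at room temperature, and the 460/530 nm emission ratio was fitted for gain of signal versus DMSO.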

Assay [2] in a line: TOX21_p53_BLA_p4_viability: Viability Assessment in the Tox21 HCT-116 p53 Agonism Beta-lactamase Assay, Phase 4 (AID 2283597).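 Note: hits lower the luminescence signal meaning cytotoxicity.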 The method in brief: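 Cytotoxicity as reduced cellular ATP (CellTiter-Glo luminescence, 30 min room temperature), measured in the same wells following the CCF4 FRET p53 reading. Human HCT-116 cells received compounds in DMSO (217-fold dilution) for 16 h.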

Assay [3] has as its target Cellular tumor antigen p53 (Homo sapiens) (UniProt P04637). Description: TOX21_p53_BLA_p5_ratio: Tox21 HCT-116 p53 Agonism Beta-lactamase Assay, Ratio, Phase 5 (AID 2283599). A digest of the protocol: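 HCT-116 cells carrying a p53-inducible beta-lactamase reporter were seeded at 4000 cells/well and dosed after 5 h with compound in DMSO (217-fold dilution). After 16 h at 37C, CCF4-AM substrate was added for 2 h, and the 460/530 nm emission ratio was scored as gain-of-signal versus DMSO.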

The nature of assay [4]: TOX21_p53_BLA_p5_viability: Viability Assessment in the Tox21 HCT-116 p53 Agonism Beta-lactamase Assay, Phase 5 (AID 2283600). A digest of the protocol: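 Viability came from CellTiter-Glo ATP luminescence, read after 30 min at room temperature. Before this, HCT-116 p53-bla cells (4000/well) had 16 hours of compound exposure at 37C, with DMSO stocks diluted 217-fold on transfer.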

In assay [5] the target is Cellular tumor antigen p53 (Homo sapiens) (UniProt P04637). Briefly: TOX21_p53_BLA_p4_ratio: Tox21 HCT-116 p53 Agonism Beta-lactamase Assay, Ratio, Phase 4 (AID 2283601). A digest of the protocol:
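HCT116 cells carrying an inducible beta-lactamase reporter were plated at 4000 cells/well, rested 5 h, then exposed to compounds in DMSO (217-fold dilution) for 16 h at 37C. CCF4-AM substrate was loaded 2 h at room temperature; 460/530 nm emission ratio scored gain-of-signal versus DMSO.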

SMILES strings stand for the structures. Inconclusive results are not listed. Where a structure was tested more than once in an assay, its records may differ in their call. Active and inactive are the calls of the source. Rule for the calls: active = hit-call score of the fitted dose curve at least 0.9, where 1 is the maximum; inconclusive = response in the unintended direction; inactive = score below 0.9.

By AC50 is commonly meant the concentration at which the activity in the assay is half-maximal.

Cellular tumor antigen p53 (Homo sapiens), sequence (P04637 whole entry, looked up): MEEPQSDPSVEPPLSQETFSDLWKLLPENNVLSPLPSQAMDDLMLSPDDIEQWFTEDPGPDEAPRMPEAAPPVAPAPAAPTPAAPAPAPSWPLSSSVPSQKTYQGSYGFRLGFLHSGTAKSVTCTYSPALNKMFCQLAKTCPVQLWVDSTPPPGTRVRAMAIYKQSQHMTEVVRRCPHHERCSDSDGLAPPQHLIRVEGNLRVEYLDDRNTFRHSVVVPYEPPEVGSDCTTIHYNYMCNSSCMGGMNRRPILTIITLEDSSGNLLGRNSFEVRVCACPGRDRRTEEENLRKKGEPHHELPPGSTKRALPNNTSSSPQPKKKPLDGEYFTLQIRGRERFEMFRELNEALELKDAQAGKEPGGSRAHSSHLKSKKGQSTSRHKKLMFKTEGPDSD

As for `CCCCC1CCCCC(=O)O1` (stereo not given), the result in assay [1], in assay [2], in assay [3] and in assay [4] was inactive.
Take `CCNC(=S)NCC`: the outcome in assay [1], in assay [2], in assay [3], in assay [4] and in assay [5] was inactive.
As for `Nc1ccn([C@H]2CC[C@@H](CO)O2)c(=O)n1`, the outcome in assay [1], in assay [2], in assay [3], in assay [4] and in assay [5] was inactive.
As for `CC(CCO)CC(C)(C)C` (stereo not given), the outcome in assay [1], in assay [2], in assay [3], in assay [4] and in assay [5] was inactive.
`CCOc1ccc(NC(C)=O)cc1`: the outcome in assay [1], in assay [2], in assay [3], in assay [4] and in assay [5] was inactive.
With `CC1=CCC(C(C)(C)O)CC1` (stereo not given), the outcome in assay [1], in assay [2], in assay [3], in assay [4] and in assay [5] was inactive.
In the case of `NC(N)=NC(N)=NCCc1ccccc1`, in assay [1], the AC50 was 30.6 µM (active). The result in assay [1], in assay [2], in assay [3], in assay [4] and in assay [5] was inactive.
For the compound `CCCCCCCCCCCCS`, the result in assay [1], in assay [2], in assay [3], in assay [4] and in assay [5] was inactive.
Consider `CC1(C)CC(N)CC(C)(CN)C1` (stereo not given), for which the outcome in assay [1], in assay [2], in assay [3], in assay [4] and in assay [5] was inactive.
Turning to `c1ccc(OCCOc2ccccc2)cc1`, the outcome in assay [1], in assay [2], in assay [3], in assay [4] and in assay [5] was inactive.
In the case of `FC(F)(F)c1ccc(Cl)c(Cl)c1`, the outcome in assay [1], in assay [2], in assay [3], in assay [4] and in assay [5] was inactive.
For `O=S1(=O)CC=CC1`, the outcome in assay [1], in assay [2], in assay [3], in assay [4] and in assay [5] was inactive.
`COc1ccccc1O`: the result in assay [1], in assay [2], in assay [3], in assay [4] and in assay [5] was inactive.
For `CC(=O)Oc1c(C)c(C)c2c(c1C)CC[C@@](C)(CCC[C@H](C)CCC[C@H](C)CCCC(C)C)O2`, the outcome in assay [1], in assay [2], in assay [3], in assay [4] and in assay [5] was inactive.
`Nc1cc([N+](=O)[O-])ccc1C(=O)O`: the outcome in assay [1], in assay [2], in assay [3], in assay [4] and in assay [5] was inactive.

Source of the values: PubChem BioAssay (EPA / NIEHS).
